Screening data: PubChem BioAssay, National Center for Advancing Translational Sciences (NCATS)
Compounds with a hit are over-represented: about 9.3% of the library has one in this group of screens.
SMN2 splice enh – SMN2 splice variant enhancement | HEK293 SMN2-luciferase splicing reporter, luminescence, 30-36 h | Potency, µM (highest dose often 46.1 µM), hits mostly activators | 210,000 tested, 2.8% active; further: nearly all actives have a fitted effect of over 55% in size
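HEK293 cells carry an SMN2 […]–luciferase reporter in which exon 7 inclusion puts luciferase in frame. Cells were plated 10-12 h before compound addition, then incubated 30-36 h at 37C. ONE-Glo luminescence was read; sodium butyrate at 4.5 mM final served as control.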
ELG1 DNA repair – inhibitors of ELG1-dependent DNA repair in HEK293T cells. HEK293T ELG1-luciferase reporter, luminescence, 16 h; DNA damage induced by 5-fluorouridine. 330,000 tested, 2.3% active. Potency, µM (highest dose often 46.1 µM), usual class: inhibitors; further: nearly all actives have a fitted effect of over 55% in size
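Cells (2,000 per well) received 5-fluorouridine plus test compound or DMSO and were incubated 16 hr at 37 °C, 5% CO2. Luciferase activity was read by luminescence 30 min after ONE-Glo addition; signal suppression marked inhibition of damage-induced ELG1 function.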
FLuc modulator – inhibits or activates purified firefly luciferase, miR-21 counter-screen; P08659; purified FLuc, Km substrates, luminescence inhibition; Potency, µM (highest dose often 57.5 µM), actives largely listed as inhibitors; 360,000 tested, 6.9% active; AID 588342; further: nearly all actives have a fitted effect of over 55% in size
Target sequence (P08659 whole entry, looked up): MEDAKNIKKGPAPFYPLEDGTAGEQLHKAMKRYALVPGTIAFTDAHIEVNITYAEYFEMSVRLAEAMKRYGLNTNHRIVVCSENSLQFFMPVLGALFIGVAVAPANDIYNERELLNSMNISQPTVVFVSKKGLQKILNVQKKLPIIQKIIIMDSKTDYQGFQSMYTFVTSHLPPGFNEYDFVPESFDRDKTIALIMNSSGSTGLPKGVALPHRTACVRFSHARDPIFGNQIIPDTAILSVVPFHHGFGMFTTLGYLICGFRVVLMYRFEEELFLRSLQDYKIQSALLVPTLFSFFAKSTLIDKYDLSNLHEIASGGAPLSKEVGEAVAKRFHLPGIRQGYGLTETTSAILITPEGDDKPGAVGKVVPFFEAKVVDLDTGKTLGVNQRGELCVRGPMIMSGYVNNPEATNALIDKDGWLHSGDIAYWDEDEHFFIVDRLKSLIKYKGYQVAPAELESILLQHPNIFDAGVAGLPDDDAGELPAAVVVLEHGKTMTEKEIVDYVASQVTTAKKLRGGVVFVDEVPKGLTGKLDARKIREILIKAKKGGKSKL
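Purified P. pyralis luciferase, 10 nM final, with Km-level 10 uM D-luciferin and 10 uM ATP in 50 mM Tris acetate pH 7.5, 10 mM Mg acetate, 0.01% Tween-20, 0.05% BSA; 6-point qHTS titration about 60 µM downward; luminescence read.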
Rab9 promoter act – activators of Rab9 promoter | Potency, µM (series often up to 9.22 µM), hits mostly activators | 320,000 tested, 2.8% active | Huh7 Rab9 promoter-luciferase reporter, luminescence, 24 h; further: nearly all actives have a fitted effect of over 60% in size
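Using Huh7 cells stably transfected with Rab9 promoter–luciferase, compounds were incubated 24 h at 37 °C, 5% CO2; luciferase luminescence was read 10 min after reagent addition.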
NPC1 promoter act – activates the NPC1 promoter | Huh7 NPC1 promoter luciferase reporter, 24 h | Potency, µM (series often up to 9.22 µM), most hits filed as activators | 320,000 tested, 2.4% active | AID 485313; further: nearly all actives have a fitted effect of over 60% in size
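NPC1 promoter–luciferase Huh7 cells; 24 h compound; luminescence.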
ELG1 genotoxic – induces genotoxicity in HEK293T cells with luciferase-tagged ELG1 | 330,000 tested, 1.3% active | Potency, µM (top dose mostly 46 µM), hits mostly activators | AID 504466 | HEK293T ELG1-luciferase reporter, luminescence, 16 h; further: nearly all actives have a fitted effect of over 60% in size
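HEK293T cells expressing luciferase-tagged ELG1 were exposed to compound or DMSO vehicle for 16 hr at 37 °C and 5% CO2. Luciferase activity was then measured with ONE-Glo after 30 min at room temperature.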
Hits are given with their value. The call rests on the fitted dose curve; in most records, active means well fitted curve in the direction sought with a large enough effect; inconclusive means small, poorly fitted or top-dose-only effect, or another doubt; inactive means no such curve, though single readings can be large; an effect the other way counts as inactive or inconclusive.

Screening CC1CCN(C(=O)CSc2nc(=O)n3ccccc3n2)CC1 returned ELG1 DNA repair inactive, FLuc modulator inactive, Rab9 promoter act inactive, NPC1 promoter act inactive and ELG1 genotoxic inactive.
For COc1ccc(NC(=O)N2CCC3(CC2)CCN(C(=O)c2csnn2)CC3)cc1 the results were SMN2 splice enh inactive.
`O=C(O)CCCc1ccc2c(c1)CCc1ccccc1-2` gave ELG1 DNA repair inconclusive, FLuc modulator 4.26µM, Rab9 promoter act inactive, NPC1 promoter act inactive and ELG1 genotoxic inactive.
For CCOc1cc2c(C#N)c(N3CCNCC3)nc(N)c2c(N)n1 the results were SMN2 splice enh inconclusive, ELG1 DNA repair inactive, FLuc modulator inactive, Rab9 promoter act inactive, NPC1 promoter act inactive and ELG1 genotoxic inactive.
Screening O=C(NNc1nc2c(F)cccc2s1)C1COc2ccccc2O1 (centres undefined) returned SMN2 splice enh inactive, ELG1 DNA repair inactive, FLuc modulator inconclusive, Rab9 promoter act inactive, NPC1 promoter act inactive and ELG1 genotoxic inactive.
`CN(C(=O)C1CC1)C1CCS(=O)(=O)C1` (centres undefined) gave ELG1 DNA repair inactive, FLuc modulator inactive, Rab9 promoter act inactive, NPC1 promoter act inactive and ELG1 genotoxic inactive.
CN(C(=O)CSc1nnc2[nH]c(=O)cc(-c3ccccc3)n12)c1ccccc1 was read as FLuc modulator 19µM.
Screening CC(=O)c1ccc(N=Nc2ccc(N(C)C)cc2)cc1 returned SMN2 splice enh inactive, ELG1 DNA repair inconclusive, FLuc modulator 0.3µM, Rab9 promoter act 0.4µM, NPC1 promoter act 0.56µM and ELG1 genotoxic inconclusive.
COc1ccccc1NC(=O)C(=O)N/N=C(\C)CC(=O)Nc1ccccn1 was read as SMN2 splice enh inactive, ELG1 DNA repair inactive, FLuc modulator inconclusive, Rab9 promoter act inactive, NPC1 promoter act inactive and ELG1 genotoxic inactive.
CCn1c2ccccc2c2cc(NC(=O)c3cccc(OC)c3)ccc21 was read as SMN2 splice enh inconclusive, ELG1 DNA repair inactive, FLuc modulator 17µM, Rab9 promoter act inconclusive, NPC1 promoter act inconclusive and ELG1 genotoxic inactive.
For O=C(NC1CCCCCC1)C(=S)NC1CCCCC1 the results were SMN2 splice enh inactive, ELG1 DNA repair inconclusive, FLuc modulator 5.4µM, Rab9 promoter act inactive, NPC1 promoter act 2.5µM and ELG1 genotoxic inconclusive.
For CSc1nc2ccc(Br)cc2[nH]1 the results were SMN2 splice enh inactive, ELG1 DNA repair inactive, FLuc modulator inactive, Rab9 promoter act inactive, NPC1 promoter act inactive and ELG1 genotoxic inactive.
For O=C(NCc1ccccc1)c1nc(-c2ccc(Cl)cc2)n2c1CCCCC2 the results were FLuc modulator inactive.
For Cc1cccc(NC(=O)c2nc[nH]c2C(=O)NCCCNC(=O)c2[nH]cnc2C(=O)Nc2cccc(C)c2)c1 the results were ELG1 DNA repair 9.2µM and ELG1 genotoxic inactive.
For O=C(CCSc1ccccc1)N1CCOCC1 the results were SMN2 splice enh 12.6µM, ELG1 DNA repair inconclusive, FLuc modulator 19µM, Rab9 promoter act 2.82µM, NPC1 promoter act 2.82µM and ELG1 genotoxic 8.2µM.
Screening COc1cc(-c2cc(C(=O)NCc3ccco3)c3ccccc3n2)cc(OC)c1OC returned ELG1 DNA repair 13µM, FLuc modulator inactive, Rab9 promoter act inactive, NPC1 promoter act inactive and ELG1 genotoxic inactive.
For CCOc1ccccc1NC(=O)COc1ccc(S(=O)(=O)NC2CCCCC2)cc1 the results were SMN2 splice enh inactive and FLuc modulator 8.5µM.
Screening CCCOc1ccccc1C(=O)N1CCCCC1CCN1CCOCC1 (centres undefined) returned SMN2 splice enh inactive and FLuc modulator inactive.
